# Test results from PubChem BioAssay (EPA / NIEHS).
# Results filed as inconclusive are left out. The source made the active and inactive calls. How the source made its calls, unless noted: active means hit-call score of the fitted dose curve at least 0.9, where 1 is the maximum; inactive means score below 0.9.
# Columns and labels:
# [1] = target: Nucleoli Translocation, AR (gene 367) (UniProt P10275); test: UPITT_HCI_U2OS_AR_TIF2_Nucleoli_Antagonist: University of Pittsburgh U2OS Androgen Receptor-Transcriptional Intermediary Factor 2 (AR-TIF2) Antagonism High Content Imaging Assay for Nucleoli Translocation (AID 2283997; active means hit-call score of the fitted dose curve at least 0.9, where 1 is the maximum)
# Summary of the method: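 Measured quantity was AR-RFP fluorescence localized to nucleoli in engineered U2OS cells also bearing TIF2-GFP, acquired on automated high-content imagers. Primary testing used 20 uM compound; actives were confirmed in triplicate wells.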
# [2] = target: Ratio of Nucleoli Translocation and Cytoplasm, AR (gene 367) (UniProt P10275); test: UPITT_HCI_U2OS_AR_TIF2_Nucleoli_Cytoplasm_Ratio_Antagonist: University of Pittsburgh U2OS Androgen Receptor-Transcriptional Intermediary Factor 2 (AR-TIF2) Antagonism High Content Imaging Assay for Ratio of Nucleoli Translocation and Cytoplasm (AID 2283999; active means hit-call score of the fitted dose curve at least 0.9, where 1 is the maximum;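 further: antagonists lower the DHT-driven ratio of nucleolar to cytoplasmic red signal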)
# Summary of the method: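 U2OS cells expressing RFP-tagged human AR and GFP-tagged TIF2; compounds tested at 20 uM final (0.2% DMSO) in primary screen, 0.195–50 uM (0.5% DMSO) for concentration response. Readout: nucleolar-to-cytoplasmic red fluorescence ratio by high-content imaging, fitted relative to DHT.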
# [3] = target: Nucleoli Translocation, AR (gene 367) (UniProt P10275); test: UPITT_HCI_U2OS_AR_TIF2_Nucleoli_Agonist: University of Pittsburgh U2OS Androgen Receptor-Transcriptional Intermediary Factor 2 (AR-TIF2) Agonism High Content Imaging Assay for Nucleoli Translocation (AID 2283998; active means hit-call score of the fitted dose curve at least 0.9, where 1 is the maximum)
# Summary of the method: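 Cells express human AR fused to red fluorescent protein and TIF2 fused to GFP. Red fluorescence in the nucleolar region was quantified by high-content imaging and fitted as gain-of-signal against a DMSO baseline. Compounds were tested at 0.195 to 50 uM final (0.5% DMSO).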
# [4] = CCTE_Harrill_HTTr_Viability_MCF7: CCTE's 6-hour Cell Viability Assessment for the High-Throughput Transcriptomics (HTTr) Platform, in MCF-7 cells cultured in DMEM + 10% fetal bovine serum, Harrill Lab (AID 2284010)
# Summary of the method: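 Membrane integrity was scored by high-content imaging of propidium iodide dye exclusion after a 6 h exposure across an eight-point dilution series. Data were fitted bidirectionally relative to DMSO as negative control and baseline.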
# [5] = CCTE_Harrill_HTTr_Apoptosis_MCF7: CCTE's 6-hour Apoptosis Assessment for the High-Throughput Transcriptomics (HTTr) Platform, in MCF-7 cells cultured in DMEM + 10% fetal bovine serum, Harrill Lab (AID 2284011)
# Summary of the method: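 MCF-7 cells in DMEM + 10% fetal bovine serum were exposed to chemicals for 6 hours over an eight-point dilution series. Caspase-3/7 activation was imaged by high content imaging with CellEvent Caspase 3/7 Green; bidirectional fitting used DMSO as baseline.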
# [6] = CCTE_Harrill_HTTr_CellCount_MCF7: CCTE's Cell Proliferation Assessment for the High-Throughput Transcriptomics (HTTr) Platform, Harrill Lab (AID 2284012; active means hit-call score of the fitted dose curve at least 0.9, where 1 is the maximum;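 further: cells exposed to compound for six hours; intended direction is loss of nuclei count meaning fewer cells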)
# Summary of the method: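 MCF-7 cells were exposed for 6 h to an eight-point dilution series; Hoechst-labeled nuclei were counted by high content imaging. Curves were fitted bidirectionally against DMSO as negative control and baseline, with signal loss indicating reduced cell count.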
# [7] = CCTE_Shafer_MEA_acute_spike_number: CCTE's Neural Acute Assay for Total Number of Spikes, Shafer Lab (AID 2284008);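 on AC50: curve fitted for decrease in spike count so AC50 reflects inhibitors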
# Summary of the method: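 Primary rat cortical neurons on 16-electrode MEA wells; on DIV 13 or 15, 40-min baseline then 40-min recording with compound (0.03-40 uM) at 37 C. Spikes detected at 8x rms noise; percent change versus baseline, DMSO as negative control.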
# [8] = CCTE_Shafer_MEA_acute_firing_rate_mean: CCTE's Neural Acute Assay for Mean Firing Rate, Shafer Lab (AID 2284009);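 further: analyzed for loss of signal so actives lower firing rate relative to DMSO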
# Summary of the method: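 Percent change in well-mean firing rate was derived from extracellular spikes detected at 8x rms noise (300-5000 Hz band-pass) before and after a 40-min compound exposure. Cultures were primary rat cortical neurons, tested at 0.03-40 uM.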
# [9] = CCTE_Shafer_MEA_acute_burst_number: CCTE's Neural Acute Assay for Single-Electrode Bursts, Shafer Lab (AID 2284013)
# Summary of the method: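 Spontaneous network activity of primary rat cortical neurons was recorded extracellularly on microelectrode arrays at 37 C, with 40-min periods before and during exposure to 0.03-40 uM compound on DIV 13 or 15.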
# [10] = CCTE_Shafer_MEA_acute_burst_duration_mean: CCTE's Neural Acute Assay for Mean Burst Duration, Shafer Lab (AID 2284014);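 further: hits are decreases in mean burst duration relative to DMSO controls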
# Summary of the method: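 Read-out is the per-well percent change in mean burst duration (first to last spike within a single-electrode burst) between 40-min recordings before and after compound. Cultures were primary rat cortical neurons on MEAs, dosed at 0.03-40 uM on DIV 13 or 15.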
# [11] = CCTE_Shafer_MEA_acute_per_burst_spike_number_mean: CCTE's Neural Acute Assay for Average Number of Spikes Per Burst, Shafer Lab (AID 2284015);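 further: hits are decreases in mean spikes per burst versus baseline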
# Summary of the method: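 Percent change in mean spikes per single-electrode burst is compared between a 40 min baseline and a 40 min recording with compound (0.03-40 uM). Cultures were rat cortical neurons on MEA plates at DIV 13 or 15, recorded at 37 C, with DMSO as the negative control.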
# [12] = target: Retinoic acid receptor RXR-alpha (Homo sapiens) (UniProt P19793); test: TOX21_TR_RXR_BLA_Antagonist_Followup_ratio: Tox21 Thyroid Hormone Receptor beta Retinoid X Receptor alpha (RXRa) Antagonism Beta-lactamase (BLA) Follow-Up Assay, Ratio (AID 2283972; active means hit-call score of the fitted dose curve at least 0.9, where 1 is the maximum)
# Summary of the method: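 RXRa-UAS-bla HEK293T cells in phenol red-free DMEM with 2% charcoal-stripped FBS; compounds at 11 concentrations in triplicate, 16 h at 37C. LiveBLAzer FRET-B/CCF4-AM substrate 2 h at room temperature; read as 460:530 nm ratio versus DMSO.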
# [13] = TOX21_TR_RXR_BLA_Antagonist_Followup_viability: Viability Assessment in the Tox21 Thyroid Hormone Receptor beta Retinoid X Receptor alpha (RXRa) Antagonism Beta-lactamase (BLA) Follow-Up Assay (AID 2283979; active means hit-call score of the fitted dose curve at least 0.9, where 1 is the maximum)
# Summary of the method: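 Follow-up compounds (11 concentrations, triplicate) were incubated 16 h at 37C/5% CO2 with HEK293T RXRa-bla cells seeded at 2,500/well in charcoal-stripped-serum medium. ATP content by CellTiter-Glo luminescence gave viability; curves fitted in both directions against DMSO.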
# [14] = CCTE_Simmons_MITO_basal_resp_rate: CCTE's HepG2 Seahorse XF Respirometric Screening Assay at Basal Respiratory State, Simmons Lab (AID 2284001); conditions: actives raise or lower the signal
# Summary of the method: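 HepG2 respirometry; 7-pt titration 125 nM–100 uM final; kinetic OCR at 6 min intervals for 72 min; n=3 biological, technical singles; DMSO baseline, gain or loss fit; fenpyroximate (decrease) and 2,4-DNP (increase) controls.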
# [15] = CCTE_Simmons_MITO_max_resp_rate: CCTE's HepG2 Seahorse XF Respirometric Screening Assay at Maximal Respiratory State [uncoupled], Simmons Lab (AID 2284002); conditions: actives raise or lower the signal
# Summary of the method: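 HepG2 oxygen consumption was read on a Seahorse XF96 after FCCP uncoupler injection, following test compound injection; 7 concentrations, 125 nM–100 uM final, three biological replicates. Bidirectional fitting against DMSO vehicle baseline.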
# [16] = CCTE_Simmons_MITO_inhib_resp_rate: CCTE's HepG2 Seahorse XF Respirometric Screening Assay at Inhibited Respiratory State [full ETC block], Simmons Lab (AID 2284006); conditions: actives raise or lower the signal
# Summary of the method: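 HepG2 cells on Seahorse XF96; oxygen consumption measured after test compound, then FCCP, then rotenone/antimycin A injections over 72 min. Test chemicals at 7 concentrations, 125 nM–100 uM final. OCR fitted bidirectionally versus DMSO.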
# [17] = CCTE_Simmons_MITO_viability: CellTiter-Glo Viability Assessment for CCTE's HepG2 Seahorse XF Respirometric Screening Assay [post-hoc], Simmons Lab (AID 2284007; active means hit-call score of the fitted dose curve at least 0.9, where 1 is the maximum)
# Summary of the method: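 HepG2 cells from the Seahorse XF respirometry run were exposed 90 min to a 7-point series, 125 nM–100 uM final, DMSO vehicle; ATP content then read by luciferase luminescence. Three biological replicates, technical singles; loss of signal fitted versus DMSO.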
# DIO1 (gene 1733) = test: CCTE_GLTED_hDIO1: CCTE's human Deiodinase 1 (DIO1) Inhibition Assay, Great Lakes Toxicology and Ecology Division (GLTED) Lab (AID 2283987; active means hit-call score of the fitted dose curve at least 0.9, where 1 is the maximum;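 further: isolated human DIO1 enzyme in a cell-free setup rather than cells; enzyme activity read as free iodide liberated from substrate via Sandell-Kolthoff colorimetry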)
# Summary of the method: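 Cell-free human DIO1 enzyme was incubated with test chemical for 3 h, and iodide released from substrate was measured by Sandell-Kolthoff absorbance. Loss of signal versus DMSO baseline indicated inhibition; plates were run in triplicate.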
# Sequence of Nucleoli Translocation, AR (gene 367) (P10275 whole entry, looked up, the tested form may be a part): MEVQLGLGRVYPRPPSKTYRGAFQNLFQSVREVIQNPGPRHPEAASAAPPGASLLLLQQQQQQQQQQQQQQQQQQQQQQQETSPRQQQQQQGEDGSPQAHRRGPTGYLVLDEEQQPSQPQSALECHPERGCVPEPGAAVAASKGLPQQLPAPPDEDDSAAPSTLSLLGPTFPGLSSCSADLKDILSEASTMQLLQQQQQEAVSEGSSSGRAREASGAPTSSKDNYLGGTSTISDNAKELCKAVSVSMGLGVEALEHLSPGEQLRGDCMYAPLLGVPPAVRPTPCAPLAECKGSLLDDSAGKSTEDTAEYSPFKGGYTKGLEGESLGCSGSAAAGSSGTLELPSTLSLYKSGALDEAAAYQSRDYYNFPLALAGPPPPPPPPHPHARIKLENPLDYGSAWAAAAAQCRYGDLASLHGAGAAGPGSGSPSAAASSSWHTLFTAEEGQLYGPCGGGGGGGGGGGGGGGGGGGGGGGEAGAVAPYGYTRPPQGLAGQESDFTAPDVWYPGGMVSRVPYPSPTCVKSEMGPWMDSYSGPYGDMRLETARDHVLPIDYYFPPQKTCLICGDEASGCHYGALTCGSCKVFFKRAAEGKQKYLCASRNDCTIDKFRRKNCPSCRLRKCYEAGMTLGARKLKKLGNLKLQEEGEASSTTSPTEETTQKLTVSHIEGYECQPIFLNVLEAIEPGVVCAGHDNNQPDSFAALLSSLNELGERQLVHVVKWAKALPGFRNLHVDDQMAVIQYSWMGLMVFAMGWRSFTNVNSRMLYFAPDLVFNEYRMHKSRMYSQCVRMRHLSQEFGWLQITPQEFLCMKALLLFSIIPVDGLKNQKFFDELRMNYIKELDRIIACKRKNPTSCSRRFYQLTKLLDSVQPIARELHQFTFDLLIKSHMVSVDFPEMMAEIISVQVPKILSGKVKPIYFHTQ
# Sequence of Ratio of Nucleoli Translocation and Cytoplasm, AR (gene 367) (P10275 whole entry, looked up): as the sequence (P10275 whole entry, looked up, the tested form may be a part) above
# Sequence of Retinoic acid receptor RXR-alpha (Homo sapiens) (P19793 whole entry, looked up): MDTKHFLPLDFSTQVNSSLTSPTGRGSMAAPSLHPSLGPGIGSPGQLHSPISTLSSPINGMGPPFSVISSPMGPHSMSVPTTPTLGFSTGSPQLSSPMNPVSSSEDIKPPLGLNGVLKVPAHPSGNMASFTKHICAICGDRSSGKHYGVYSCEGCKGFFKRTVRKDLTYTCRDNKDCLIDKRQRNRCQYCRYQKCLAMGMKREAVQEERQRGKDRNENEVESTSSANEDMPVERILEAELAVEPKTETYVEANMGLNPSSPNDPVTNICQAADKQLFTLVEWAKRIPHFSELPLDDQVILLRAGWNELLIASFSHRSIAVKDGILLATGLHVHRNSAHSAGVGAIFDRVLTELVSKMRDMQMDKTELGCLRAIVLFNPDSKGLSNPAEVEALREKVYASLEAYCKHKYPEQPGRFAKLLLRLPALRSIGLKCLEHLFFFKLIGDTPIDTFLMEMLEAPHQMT
compound,measurement,setting,value
COc1cc(OC)c2ccc(=O)oc2c1,outcome,[1],inactive
same,outcome,[2],inactive
CCO[Si](CC)(OCC)OCC,outcome,[1],inactive
same,outcome,[3],inactive
same,outcome,[2],inactive
CC(=O)N(C)C,outcome,[1],inactive
same,outcome,[4],inactive
same,outcome,[5],inactive
same,outcome,[6],inactive
c1ccc2c(c1)-c1ccc3ccc4cccc5cc-2c1c3c45,AC50,[1],15.4 µM (active)
same,outcome,[3],inactive
same,outcome,[2],inactive
same,outcome,[5],inactive
CC(C)(C)c1cccc(O)c1,outcome,[1],inactive
same,AC50,[3],30.6 µM (active)
same,outcome,[2],inactive
CCn1cc(C(=O)O)c(=O)c2ccc(C)nc21,AC50,[7],0.003 µM (active)
same,AC50,[8],0.003 µM (active)
same,outcome,[4],inactive
same,outcome,[5],inactive
same,outcome,[6],inactive
same,AC50,[9],0.003 µM (active)
same,outcome,[10],inactive
same,outcome,[11],inactive
N[C@@H](CCC(=O)O)C(=O)O,outcome,[7],inactive
same,outcome,[8],inactive
same,outcome,[9],inactive
same,outcome,[10],inactive
same,outcome,[11],inactive
C#C[C@]1(O)CC[C@H]2[C@@H]3CCc4cc(O)ccc4[C@H]3CC[C@@]21C,AC50,[12],38.3 µM (active)
same,outcome,[13],inactive
same,AC50,[14],33.4 µM (active)
same,outcome,[15],inactive
same,outcome,[16],inactive
same,outcome,[17],inactive
same,outcome,[4],inactive
same,outcome,[5],inactive
same,outcome,[6],inactive
CCCO[Si](OCCC)(OCCC)OCCC,outcome,[7],inactive
same,outcome,[8],inactive
same,outcome,[9],inactive
same,outcome,[10],inactive
same,outcome,[11],inactive
CC(C)(C)c1ccc(S)cc1,AC50,DIO1 (gene 1733),16.3 µM (active)
C[C@H](CCC(=O)O)[C@H]1CC[C@H]2[C@@H]3CC[C@@H]4C[C@H](O)CC[C@]4(C)[C@H]3CC[C@]12C,outcome,[5],inactive
same,outcome,[6],inactive
CCCCCC1CCC(=O)O1 (stereo not drawn),outcome,[5],inactive
CC(O)CN (stereo not drawn),outcome,[5],inactive
COc1ccc2[nH]cc(CCNC(C)=O)c2c1,outcome,[5],inactive
same,outcome,[6],inactive
CC(=O)CC(=O)N(C)C,outcome,[5],inactive
same,outcome,[6],inactive
CC(C)Cc1ccc(C(C)C(=O)O)cc1 (stereo not drawn),outcome,[5],inactive
O=C(O)c1cc2ccccc2cc1O,outcome,[5],inactive
same,outcome,[6],inactive
CN(C)CCC=C1c2ccccc2CCc2ccccc21,outcome,[5],inactive
Cc1cccc(C)c1,outcome,[5],inactive
same,outcome,[6],inactive
NC(=O)c1cnccn1,outcome,[5],inactive
CCOC(=O)C=Cc1ccccc1,outcome,[5],inactive
Brc1cc(Br)cc(Br)c1,outcome,[5],inactive
same,outcome,[6],inactive
CC(O)COCC(C)O (stereo not drawn),outcome,[5],inactive
same,outcome,[6],inactive
NC(=O)c1cccnc1,outcome,[5],inactive
same,outcome,[6],inactive
CN(C)C(=O)Nc1ccccc1,outcome,[5],inactive
same,outcome,[6],inactive
C=C(C)C(N)=O,outcome,[5],inactive
CC(=O)CCc1ccc(O)cc1,outcome,[5],inactive
CC(=O)OC/C=C(C)/C=C/C=C(C)/C=C/C1=C(C)CCCC1(C)C,outcome,[5],inactive
same,outcome,[6],inactive
CN(C)CCCNCCCN(C)C,outcome,[5],inactive
same,outcome,[6],inactive
O=C(O)c1ccccc1O,outcome,[5],inactive
same,outcome,[6],inactive
O=C1CCCCCCCCCCCC(=O)OCCO1,outcome,[5],inactive
same,outcome,[6],inactive
C=C1CC/C=C(\C)CC[C@@H]2[C@@H]1CC2(C)C,outcome,[5],inactive
Cc1cccc(O)c1,outcome,[5],inactive
same,outcome,[6],inactive
CC1=CCC(C(C)(C)O)CC1 (stereo not drawn),outcome,[5],inactive
same,outcome,[6],inactive
CC12CCC(C1)C(C)(C)C2O (stereo not drawn),outcome,[5],inactive
same,outcome,[6],inactive
COc1ccccc1O,outcome,[5],inactive
same,outcome,[6],inactive
OCC=Cc1ccccc1,outcome,[5],inactive
CCCCOC(=O)C(C)OC(=O)CCC (stereo not drawn),outcome,[5],inactive
same,outcome,[6],inactive
COC(=O)c1ccc(C(=O)OC)cc1,outcome,[5],inactive
CCCCOCCOCCOCCO,outcome,[5],inactive
O=C(O)c1cc(C(=O)O)c(C(=O)O)cc1C(=O)O,outcome,[5],inactive
same,outcome,[6],inactive
O=C1OC2(c3ccc(O)cc3Oc3cc(O)ccc32)c2ccccc21,AC50,[5],0.171 µM (active)
same,outcome,[6],inactive
COc1ccc(C(C)=O)cc1,outcome,[5],inactive
same,outcome,[6],inactive
